From publication PMC7862700, “An all-to-all approach to the identification of sequence-specific readers for epigenetic DNA modifications on cytosine”

Columns and labels:
Test in all cases: DAPPL (digital affinity profiling via proximity ligation, sequencing); 10 mM Tris-HCl pH 7.5, 50 mM NaCl, 1 mM DTT, 4% glycerol, room temperature, 30 min; GST-TFs on glutathione beads, 16-mer random dsDNA library, 0.1% formaldehyde crosslink after washing; high values mean tight binding
Settings in all cases: protein: recombinant; tags: N-terminal GST; dsDNA, one strand shown
ERF = target: T1, ERF (Homo sapiens, UniProt P50548 1-548)
T1 sequence: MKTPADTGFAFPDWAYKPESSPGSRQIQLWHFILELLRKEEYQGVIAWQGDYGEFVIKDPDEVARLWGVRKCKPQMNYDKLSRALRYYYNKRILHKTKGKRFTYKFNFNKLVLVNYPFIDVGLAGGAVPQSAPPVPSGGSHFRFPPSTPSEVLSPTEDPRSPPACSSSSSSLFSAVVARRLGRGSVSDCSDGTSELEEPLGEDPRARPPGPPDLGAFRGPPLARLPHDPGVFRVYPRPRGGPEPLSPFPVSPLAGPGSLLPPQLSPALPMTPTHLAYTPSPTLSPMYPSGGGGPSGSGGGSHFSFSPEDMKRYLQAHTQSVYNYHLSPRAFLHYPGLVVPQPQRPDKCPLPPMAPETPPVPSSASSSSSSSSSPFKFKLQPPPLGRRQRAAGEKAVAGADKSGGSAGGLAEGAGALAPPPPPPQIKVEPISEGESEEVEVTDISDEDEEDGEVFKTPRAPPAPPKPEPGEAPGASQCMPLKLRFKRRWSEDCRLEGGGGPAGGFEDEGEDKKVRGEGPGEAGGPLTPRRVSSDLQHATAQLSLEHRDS
Summary of the method: (§1)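 Binding signal is defined as a hexamer's read frequency for one factor over its frequency for the tag-only sample. To obtain reads, GST-fused human transcription factors were expressed in yeast, captured on glutathione beads, barcoded with DNA and pooled with that sample. Pools met 200 nmole of a 16-mer random double-stranded DNA library in Tris/NaCl/DTT/glycerol buffer for 30 min at room temperature before washing, 0.1% formaldehyde crosslinking, proximity ligation (BsaI/T4 ligase, 1 h, 37 °C), PCR and Illumina NextSeq500 sequencing.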

ETV3L = target: T2, ETV3L (Homo sapiens, UniProt Q6ZN32 1-361)
T2 sequence: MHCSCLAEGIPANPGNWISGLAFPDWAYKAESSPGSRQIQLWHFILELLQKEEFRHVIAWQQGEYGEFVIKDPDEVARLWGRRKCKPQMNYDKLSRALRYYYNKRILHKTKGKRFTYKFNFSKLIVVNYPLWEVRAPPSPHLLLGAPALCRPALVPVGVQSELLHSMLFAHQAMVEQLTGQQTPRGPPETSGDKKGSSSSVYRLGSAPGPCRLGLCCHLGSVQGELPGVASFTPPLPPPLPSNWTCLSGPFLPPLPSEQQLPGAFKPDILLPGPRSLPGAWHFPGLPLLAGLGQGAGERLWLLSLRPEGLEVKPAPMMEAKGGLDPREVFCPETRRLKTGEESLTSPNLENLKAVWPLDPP
Summary of the method: as §1

ETS2 = target: T3, ETS2 (Homo sapiens, UniProt P15036 1-469)
T3 sequence: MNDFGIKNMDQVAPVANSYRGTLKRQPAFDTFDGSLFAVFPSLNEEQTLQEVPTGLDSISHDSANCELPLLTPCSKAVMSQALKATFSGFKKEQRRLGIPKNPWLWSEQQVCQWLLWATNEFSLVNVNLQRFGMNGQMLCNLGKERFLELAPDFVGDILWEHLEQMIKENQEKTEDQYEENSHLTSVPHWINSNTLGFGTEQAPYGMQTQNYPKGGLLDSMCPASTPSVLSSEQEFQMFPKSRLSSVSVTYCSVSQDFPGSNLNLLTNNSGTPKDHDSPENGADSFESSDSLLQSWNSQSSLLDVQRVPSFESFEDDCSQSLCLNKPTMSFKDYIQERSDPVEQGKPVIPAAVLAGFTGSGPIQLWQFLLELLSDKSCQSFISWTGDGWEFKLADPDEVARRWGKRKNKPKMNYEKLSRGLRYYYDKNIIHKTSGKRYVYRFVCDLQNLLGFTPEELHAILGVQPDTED
Summary of the method: as §1

SPDEF = target: T4, SPDEF (Homo sapiens, UniProt O95238 1-335)
T4 sequence: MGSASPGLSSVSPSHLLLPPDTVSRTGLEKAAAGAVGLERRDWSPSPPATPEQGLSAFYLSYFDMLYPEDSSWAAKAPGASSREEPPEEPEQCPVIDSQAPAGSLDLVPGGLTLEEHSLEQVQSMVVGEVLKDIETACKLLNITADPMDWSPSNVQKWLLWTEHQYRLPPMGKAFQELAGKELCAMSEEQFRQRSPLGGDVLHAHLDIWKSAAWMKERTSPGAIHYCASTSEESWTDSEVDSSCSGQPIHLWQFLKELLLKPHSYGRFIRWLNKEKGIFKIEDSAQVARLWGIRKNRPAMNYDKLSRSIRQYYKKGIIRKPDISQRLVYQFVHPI
Summary of the method: as §1

ETV7 = target: T5, ETV7 (Homo sapiens, UniProt Q9Y603 1-341)
T5 sequence: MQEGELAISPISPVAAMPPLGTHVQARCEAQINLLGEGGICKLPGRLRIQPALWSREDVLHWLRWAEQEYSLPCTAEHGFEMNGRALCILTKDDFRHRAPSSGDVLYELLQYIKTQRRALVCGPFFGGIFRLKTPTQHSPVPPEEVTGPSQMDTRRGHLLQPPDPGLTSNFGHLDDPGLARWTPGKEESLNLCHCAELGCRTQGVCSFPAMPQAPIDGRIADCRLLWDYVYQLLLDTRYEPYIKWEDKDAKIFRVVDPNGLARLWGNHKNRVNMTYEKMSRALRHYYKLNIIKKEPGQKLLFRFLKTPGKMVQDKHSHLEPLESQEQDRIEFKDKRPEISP
Summary of the method: as §1

ELF5 = target: T6, ELF5 (Homo sapiens, UniProt Q9UKW6-2 1-255)
T6 sequence: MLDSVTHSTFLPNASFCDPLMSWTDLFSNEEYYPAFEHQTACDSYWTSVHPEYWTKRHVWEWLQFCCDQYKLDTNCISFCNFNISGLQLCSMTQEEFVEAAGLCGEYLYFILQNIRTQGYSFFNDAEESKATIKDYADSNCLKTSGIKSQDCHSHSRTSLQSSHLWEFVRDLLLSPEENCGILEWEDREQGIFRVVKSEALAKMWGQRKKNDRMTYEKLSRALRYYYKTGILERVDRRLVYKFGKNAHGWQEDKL
Summary of the method: as §1

ETV3 = target: T7, ETV3 (Homo sapiens, UniProt P41162-2 1-143)
T7 sequence: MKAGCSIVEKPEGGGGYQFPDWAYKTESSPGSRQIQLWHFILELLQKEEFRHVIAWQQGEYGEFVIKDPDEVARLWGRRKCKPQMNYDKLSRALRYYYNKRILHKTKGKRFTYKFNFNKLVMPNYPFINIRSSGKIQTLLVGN
Summary of the method: as §1

ETV6 = ETV6 (Homo sapiens, UniProt P41212 1-452)
Summary of the method: as §1

ETV6, sequence (P41212 whole entry): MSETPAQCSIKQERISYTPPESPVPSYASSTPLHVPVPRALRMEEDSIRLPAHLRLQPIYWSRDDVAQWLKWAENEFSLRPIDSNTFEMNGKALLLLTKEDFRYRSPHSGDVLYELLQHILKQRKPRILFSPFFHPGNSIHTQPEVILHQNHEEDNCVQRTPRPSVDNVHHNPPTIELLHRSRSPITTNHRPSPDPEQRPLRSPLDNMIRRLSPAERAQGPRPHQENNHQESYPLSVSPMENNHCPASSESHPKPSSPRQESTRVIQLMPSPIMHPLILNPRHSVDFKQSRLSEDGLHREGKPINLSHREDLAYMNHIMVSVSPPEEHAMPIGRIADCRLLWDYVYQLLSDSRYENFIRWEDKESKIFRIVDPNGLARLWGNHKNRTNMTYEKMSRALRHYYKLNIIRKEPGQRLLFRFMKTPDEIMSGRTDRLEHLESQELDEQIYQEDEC

For CCGGAA, the binding signal (ERF) was 4.48 fold enrichment (6-mer frequency, TF over GST control), the binding signal (ETV3L) was 5.28 fold enrichment (6-mer frequency, TF over GST control) and the binding signal (ETS2) was 5.63 fold enrichment (6-mer frequency, TF over GST control). For the same sequence, the binding signal (SPDEF) was 6.22 fold enrichment (6-mer frequency, TF over GST control), the binding signal (ETV7) was 5.01 fold enrichment (6-mer frequency, TF over GST control) and the binding signal (ELF5) was 6.42 fold enrichment (6-mer frequency, TF over GST control). The binding signal (ETV3) was 6.2 fold enrichment (6-mer frequency, TF over GST control) and the binding signal (ETV6) was 6.11 fold enrichment (6-mer frequency, TF over GST control).
CTCTCC was tested, and the binding signal (ERF) was 1.43 fold enrichment (6-mer frequency, TF over GST control), the binding signal (ETV3L) was 1.44 fold enrichment (6-mer frequency, TF over GST control) and the binding signal (ETS2) was 1.43 fold enrichment (6-mer frequency, TF over GST control). The binding signal (SPDEF) was 1.22 fold enrichment (6-mer frequency, TF over GST control), the binding signal (ETV7) was 1.31 fold enrichment (6-mer frequency, TF over GST control) and the binding signal (ELF5) was 1.37 fold enrichment (6-mer frequency, TF over GST control). For the same sequence, the binding signal (ETV3) was 1.45 fold enrichment (6-mer frequency, TF over GST control) and the binding signal (ETV6) was 1.37 fold enrichment (6-mer frequency, TF over GST control).
In the case of TTAATC, the binding signal (ERF) is reported as 1.19 fold enrichment (6-mer frequency, TF over GST control), the binding signal (ETV3L) is reported as 1.21 fold enrichment (6-mer frequency, TF over GST control) and the binding signal (ETS2) is reported as 1.29 fold enrichment (6-mer frequency, TF over GST control). For the same sequence, the binding signal (SPDEF) was 1.26 fold enrichment (6-mer frequency, TF over GST control), the binding signal (ETV7) was 1.1 fold enrichment (6-mer frequency, TF over GST control) and the binding signal (ELF5) was 1.18 fold enrichment (6-mer frequency, TF over GST control). The binding signal (ETV3) was 1.24 fold enrichment (6-mer frequency, TF over GST control) and the binding signal (ETV6) was 1.21 fold enrichment (6-mer frequency, TF over GST control).
CCTCGC was tested, and the binding signal (ERF) was 1.31 fold enrichment (6-mer frequency, TF over GST control), the binding signal (ETV3L) was 1.53 fold enrichment (6-mer frequency, TF over GST control) and the binding signal (ETS2) was 1.41 fold enrichment (6-mer frequency, TF over GST control). The binding signal (SPDEF) was 1.42 fold enrichment (6-mer frequency, TF over GST control), the binding signal (ETV7) was 1.48 fold enrichment (6-mer frequency, TF over GST control) and the binding signal (ELF5) was 1.41 fold enrichment (6-mer frequency, TF over GST control). For the same sequence, the binding signal (ETV3) was 1.45 fold enrichment (6-mer frequency, TF over GST control) and the binding signal (ETV6) was 1.25 fold enrichment (6-mer frequency, TF over GST control).
For CTTTCG, the binding signal (ERF) was 1.23 fold enrichment (6-mer frequency, TF over GST control), the binding signal (ETV3L) was 1.29 fold enrichment (6-mer frequency, TF over GST control) and the binding signal (ETS2) was 1.32 fold enrichment (6-mer frequency, TF over GST control). The binding signal (SPDEF) was 1.22 fold enrichment (6-mer frequency, TF over GST control), the binding signal (ETV7) was 1.3 fold enrichment (6-mer frequency, TF over GST control) and the binding signal (ELF5) was 1.26 fold enrichment (6-mer frequency, TF over GST control). The binding signal (ETV3) was 1.16 fold enrichment (6-mer frequency, TF over GST control) and the binding signal (ETV6) was 1.23 fold enrichment (6-mer frequency, TF over GST control).
With TGCAAA the binding signal (ERF) was 1.13 fold enrichment (6-mer frequency, TF over GST control), the binding signal (ETV3L) was 1.15 fold enrichment (6-mer frequency, TF over GST control) and the binding signal (ETS2) was 1.05 fold enrichment (6-mer frequency, TF over GST control). For the same sequence, the binding signal (SPDEF) was 1.1 fold enrichment (6-mer frequency, TF over GST control), the binding signal (ETV7) was 1.09 fold enrichment (6-mer frequency, TF over GST control) and the binding signal (ELF5) was 1.05 fold enrichment (6-mer frequency, TF over GST control). For the same sequence, the binding signal (ETV3) was 1.06 fold enrichment (6-mer frequency, TF over GST control) and the binding signal (ETV6) was 1.06 fold enrichment (6-mer frequency, TF over GST control).
ATGCGG was tested, and the binding signal (ERF) was 1.12 fold enrichment (6-mer frequency, TF over GST control), the binding signal (ETV3L) was 1.25 fold enrichment (6-mer frequency, TF over GST control) and the binding signal (ETS2) was 1.32 fold enrichment (6-mer frequency, TF over GST control). The binding signal (SPDEF) was 1.32 fold enrichment (6-mer frequency, TF over GST control), the binding signal (ETV7) was 1.25 fold enrichment (6-mer frequency, TF over GST control) and the binding signal (ELF5) was 1.21 fold enrichment (6-mer frequency, TF over GST control). For the same sequence, the binding signal (ETV3) was 1.45 fold enrichment (6-mer frequency, TF over GST control) and the binding signal (ETV6) was 1.26 fold enrichment (6-mer frequency, TF over GST control).
